# Reference: PubChem BioAssay AID588398 (Broad Institute, 2011)
# About 110 (9.2%) of roughly 1,200 compounds were called active. Roughly 8% stayed inconclusive and do not appear here.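 The calls were made as follows: active = pathway reporter half-maximal dose under half the control reporter's, or control reporter unaffected while pathway reporter is inhibited; inconclusive = either signal flat at 30 to 70% inhibition or poorly fitted; inactive = the rest.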 A selection follows. Entries with a potency or affinity are not part of this list.
# Assay: LMP1 TES1 pathway selectivity over dsRED control – imaging, HEK293T, dual-color eGFP/dsRED, cherry-picks, selectivity assay for LMP1 NF-kB inhibitor project, dose response (AID 588398)
# Settings: 48 h; HEK293T Tet-On dsRED counter-screen channel, at 19.5 µM (top of the series)
row,SMILES,outcome
1,Cn1cccc1CC(=O)NNC(=S)Nc1ccccc1Cl,inactive
2,COC(=O)C1=C(C)N(CCCC(=O)O)C(=O)NC1c1cccc(Cl)c1Cl (stereo not given),inactive
3,COc1cc2cc(C(=O)N3CCN(c4ccccc4OC)CC3)[nH]c2cc1OC,inactive
4,CCN(C(=O)c1cccc(NC(=O)c2ccccc2)c1)C1CCCCC1,inactive
5,O=C(Nc1cccc(C(=O)O)c1)Nc1ccccc1Cl,inactive
6,N=c1c(-c2nc3ccccc3[nH]2)cc(C(=O)c2cccs2)nn1-c1ccccc1,inactive
7,CCCCCC(=O)N1CCN(c2ccc(C(C)=O)cc2F)CC1,inactive
8,Cc1ccc(-c2csc(=Nc3cccnc3)n2CCCn2ccnc2)cc1C,inactive
9,COc1cc(/C=C(\C#N)c2ccccn2)ccc1OCc1ccccc1Cl,inactive
10,Cc1cc(/C=C2\Cc3ccccc3C2=O)c(C)n1-c1ccccc1,inactive
11,CCCCNC(=S)Nc1ccc([N+](=O)[O-])cc1,inactive
12,CC(=O)NC(CCS(C)(=O)=O)C(=O)Nc1ccc(Cl)c(Cl)c1 (stereo not given),inactive
13,C=C1C(=O)C2=CC1CCC(=O)C1(C)CCC(OC(C)=O)C(C)(C)C1CC2O (stereo not given),inactive
14,O=C(NCC1CCOCC1)c1ccc(OC2CCN(Cc3ccccn3)CC2)cc1,inactive
15,CCc1ccc(/C=N/NC(=O)c2ccccn2)cc1,inactive
16,Cc1ccsc1-c1nc(CSCC(=O)N2CCN(c3ccccc3)CC2)c(C)o1,inactive
17,CCCSc1nc2cc(S(=O)(=O)N3CCOCC3)ccc2n1CC,inactive
18,CC(C)OCCCNC(=O)C1CCC(CNS(=O)(=O)c2ccccc2)CC1 (stereo not given),inactive
19,NC1=NC(=O)NC1(c1ccccc1)c1ccccc1,inactive
20,Cc1cc(=S)[nH]c2ccccc12,inactive
21,CCOCCCn1c(=S)[nH]c2ncccc2c1=O,inactive
22,C=CCn1c(O)c(N=NC(=S)Nc2cccc(C)c2)c2ccccc21,inactive
23,Cn1nc(-c2ccc(N3CCOCC3)c(NS(=O)(=O)c3ccccc3)c2)c2ccccc2c1=O,inactive
24,COc1cccc(/C=N/Nc2nc3ccccc3[nH]2)c1O,inactive
25,CCN(CC)S(=O)(=O)c1ccc(N/N=C/c2ccc(O)cc2O)nc1,inactive
26,C(=N\Nc1nc2ccccc2[nH]1)/c1cccc2nccnc12,inactive
27,CCN(CC)c1ccc(/C=N/NC(=O)c2ccc3nc[nH]c3c2)c(O)c1,inactive

row,SMILES,outcome
1,Cc1ccc(/C=C/c2nc3ccccc3c(=O)[nH]2)cc1,inactive
2,CCN(CC)c1ccc(NC(=O)c2cccc(F)c2)c(C)c1,inactive
3,Cc1cc(C)cc(C(=O)NCCC(=O)NCc2cc(=O)n(C)c(=O)n2C)c1,inactive
4,O=C(CSc1nnc(-c2cccc(S(=O)(=O)N3CCOCC3)c2)n1C1CCCCCC1)NCc1ccccc1,inactive
5,CN(C)CC(C)(C)CNS(=O)(=O)c1ccc(OC(F)(F)F)cc1,inactive
6,COc1ccc2[nH]c3c(=O)n(CCCCC(=O)N4CCC(C(N)=O)CC4)c(=S)[nH]c3c2c1,inactive
7,COc1ccc2cc(C(N)=O)/c(=N\NC(=O)c3ccccc3)oc2c1,inactive
8,CN(C)/C=C/C(=O)c1ccc2noc(-c3ccccc3)c2c1,inactive
9,N#Cc1c(NC(=O)CCCC(=O)O)sc2c1CCCCC2,inactive
10,CC(C)[C@H](N[C@@H](C)c1ccccc1)c1c(O)ccc2ccccc12,inactive
11,CC(=O)c1c(C)[nH]c(C(=O)Nc2ccc(C)cn2)c1C,inactive
12,COc1ccc(Nc2oc(COc3ccccc3OC)nc2C#N)cc1,inactive
13,COc1cc2nc(NC(=O)c3ccco3)sc(=O)c2cc1OC,inactive
14,CCOC(=O)C1=C(C)N(C)C(=O)NC1c1ccccc1OC (stereo not given),inactive
15,O=C(Nc1cc(S(=O)(=O)N2CCOCC2)ccc1Cl)c1ccncc1,inactive
16,O=C1C2CCCN2c2ccc(S(=O)(=O)N3CCOCC3)cc2N1Cc1ccccc1F (stereo not given),inactive
17,CCn1nc(C(=O)Nc2nc(-c3ccccn3)cs2)c2ccccc2c1=O,inactive
18,COc1ccc(C2CC(C(F)(F)F)n3ncc(C(=O)NCc4cccnc4)c3N2)cc1OC (stereo not given),inactive
19,C=CCN=C1NN=C(c2cc(C)n(CCOC)c2C)CS1,inactive
20,Cc1cccc(C)c1NC(=O)CN(C)CC(=O)Nc1ccccc1Oc1ccccc1,inactive
21,Cc1sc2nc(SCC(=O)OC(C)C)n(C)c(=O)c2c1C,inactive
22,O=C(c1ccc(Cl)cc1)N1CCN(CCOc2ccccc2)CC1,inactive
23,Cc1cccc(Cn2cc(SCC(=O)Nc3nccs3)c3ccccc32)c1,inactive
24,O=C(CSc1nc2ccccc2c(=O)n1CCCN1CCOCC1)Nc1ccc(Br)cc1,inactive
25,O=C(Cn1cc(CNC(=O)C2CCCCC2)nn1)Nc1cc(C(F)(F)F)ccc1Cl,inactive
26,COc1ccc(C(=O)Nc2cccc(C(=O)N/N=C/c3ccc(OC)cc3OC)c2)cc1,inactive
27,COc1ccc(NC(=O)c2cc3ccccc3oc2=O)cc1,inactive

row,SMILES,outcome
1,COc1cc(NC(=S)N2CCN(CCO)CC2)cc(OC)c1,inactive
2,CCCc1nc(SCC(=O)NCc2ccco2)c2c(=O)n(C)c(=O)n(C)c2n1,inactive
3,Oc1c(N=NC(=S)Nc2ccccc2F)c2ccccc2n1Cc1ccccc1F,inactive
4,O=C1C=Cc2cccc3ccc(O)c1c23,inactive
5,COc1ccc(OC)c(CCNC(=O)CCn2nc(C)c3c(C)n(-c4ccccc4)nc3c2=O)c1,inactive
6,Cc1ccc(C2=C/C(=C\c3cccnc3)C(=O)O2)cc1,inactive
7,O=C(CCCN1C(=O)/C(=C/c2ccccc2Cl)SC1=S)NNC(=O)c1ccccc1Cl,inactive
8,CC1S/C(=C(\C#N)C(=O)NCc2ccco2)N(Cc2ccco2)C1=O (stereo not given),inactive
9,O=C(O)CN1C(=O)/C(=C\c2ccccc2OCc2ccc(Cl)cc2Cl)SC1=S,inactive
10,CCc1ccc(/C=C2\SC(=S)N(CCCC(=O)NC3=NCCS3)C2=O)cc1,inactive
11,COc1cc(/C=C2/SC(=S)N(Cc3ccccc3)C2=O)ccc1OCC(=O)O,inactive
12,CCCC(C)NC(C)C(=O)NC1CCCC1 (stereo not given),inactive
13,COc1ccc(C(=O)Nn2c(SCC(=O)NCc3ccco3)nc3ccccc3c2=O)cc1,inactive
14,O=C(Nc1ccc(Br)cc1)C1CC(O)CN1C(=O)OCc1ccccc1 (stereo not given),inactive
15,CCOc1ccc(NC(=O)CCc2nnc3ccc(N4CCC5(CC4)OCCO5)nn23)cc1,inactive
16,COc1ccc(N2CCN(c3ncnc4c3[nH]c3ccccc34)CC2)cc1,inactive
17,CC1(C)CN(Cc2ccccc2)C(=O)[C@H]1CC(=O)Nc1ccccc1,inactive
18,CC(=O)c1ccccc1OCC(=O)Nc1cccc(S(=O)(=O)N2CCCC2)c1,inactive
19,Cc1ccc(C(=O)Nc2cccc(C(F)(F)F)c2)cc1Nc1ncnc2nc[nH]c12,inactive
20,CC(=O)Nc1ccc(C=NNc2nnc(NN=Cc3ccc(NC(C)=O)cc3)c3ccccc23)cc1,inactive
21,Cc1ccnc(NC(=O)c2cccc(NC(=O)c3ccc(Cl)c(Cl)c3)c2)c1,inactive
22,COc1ccc(NC(=O)COC(=O)/C=C/c2ccc(OC)c(S(=O)(=O)N3CCOCC3)c2)cc1,inactive
23,COc1ccc(C=C2CS(=O)(=O)CC(=Cc3ccc(OC)cc3)C2=O)cc1,inactive
24,COC(=O)[C@@]1(Cc2ccccc2)[C@H]2C(=O)N(Cc3ccccc3)C(=O)[C@H]2[C@H]2CN=C(SCc3ccc(Cl)cc3)N21,inactive
25,CCOc1ccc(NC(=S)N=Nc2c(O)[nH]c3ccccc23)cc1,inactive
26,CC(NC(=O)CNC(=O)OCc1ccccc1)C(=O)N1CC(O)CC1C(=O)OCc1ccccc1 (stereo not given),inactive
27,CCN1CCN(Cc2ccc(NC(=O)c3ccc(C)c(NC(=O)c4cccc5[nH]ccc45)c3)cc2C(F)(F)F)CC1,inactive

row,SMILES,outcome
1,Cc1ccc(C)c(Cn2c(O)c(N=NC(=S)Nc3ccccc3F)c3ccccc32)c1,inactive
2,COc1cc(OC)cc(-c2cc3nc(C)c(CCC(=O)O)c(C)n3n2)c1,inactive
3,O=C(C[n+]1ccccc1)N/N=C/c1ccc(O)cc1,inactive
4,C#CCN(C[C@@H]1[C@@H](OC(=O)NCc2ccccc2F)[C@@H](OC(=O)NCc2ccccc2F)Cn2c(=O)ccc(=O)n21)S(=O)(=O)c1ccc(C)cc1,inactive
5,Cc1ccnc(NC(=O)c2ccc(OCC3CCCO3)cc2)c1 (stereo not given),inactive
6,Cc1ccc(-n2c(=O)c3c(c4cc(C)ccc4n3C)n(CC(=O)NCC3CCCO3)c2=O)cc1 (stereo not given),inactive
7,CCOc1ccc(C(=O)NC(=S)N(Cc2ccccc2)Cc2ccccc2)cc1,inactive
8,O=C(Nc1cc(Cl)ccc1Cl)C1Cc2ccccc2O/C1=N\O (stereo not given),inactive
9,CCOC(=O)c1sc2nc(C)nc(NCc3ccccc3)c2c1C,inactive
10,COc1ccc(CN2C(=O)c3cccnc3C2Nc2cc(Cl)ccc2OC)cc1 (stereo not given),inactive
11,CCC(=O)NC(c1cc(Cl)c2cccnc2c1O)C1CC1 (stereo not given),inactive
12,CC(=O)NC(c1ccc(Cl)cc1Cl)c1ccc2cccnc2c1O (stereo not given),inactive
13,CCC(=O)NC(c1ccc(C)cc1)c1cc(Cl)c2cccnc2c1O (stereo not given),inactive
14,CN(C)S(=O)(=O)c1ccc(Cl)c(C(=O)NCCNC(=O)c2cc(S(=O)(=O)N(C)C)ccc2Cl)c1,inactive
15,CCNc1nc(CN2CCOCC2)nc2sc3c(c12)CCC3,inactive
16,Cc1nn(-c2ccccc2)c(Cl)c1C(=O)N1CCN(c2ncnc3c2cnn3-c2ccccc2)CC1,inactive
17,O=c1nc(N/N=C/C=C/c2ccccc2)cn[nH]1,inactive
18,CN(CCNC(=O)C1CCN(S(=O)(=O)N2CCOCC2)CC1)CCc1ccccc1,inactive
19,O=C(N/N=C/c1cc2c3c(c1O)CCCN3CCC2)c1ccccc1O,inactive
20,CCOC(=O)C1CCN(S(=O)(=O)Cc2ccccc2)C1=O (stereo not given),inactive
21,CCOC(=O)CCSc1nc(N2CCOCC2)c2c(c1C#N)CC(C)(C)OC2,inactive
22,COc1ccc(C=NNc2nc3ccccc3s2)cc1,inactive
23,C(=Cc1nc2ccccc2o1)c1ccc2c(c1)OCO2,inactive
24,c1ccn2cc(-c3ccc4c(c3)OCCO4)nc2c1,inactive
